From PubChem BioAssay AID1578 (Sanford-Burnham Center for Chemical Genomics, 2009) come the findings set out here.

The whole screen tested about 290,000 compounds, of which about 3,000 (1%) were called active. The sample as a whole holds a higher share of actives than the screen did. Values without a mark were called inactive. Rule as the data show it: active = inhibition mostly above about 36% (no sharp cut-off); inactive = mostly below about 34%.

The experiment is described as follows: inhibition of NOD1-driven NF-kB reporter – cell-based, luminescence, uHTS, primary screen (AID 1578).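 Also: HEK-293T reporter cells stimulated with the NOD1 agonist gamma-tri-DAP.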 Conditions: NOD1-driven NF-kB luciferase reporter cells, at 4 µM, stronger effect = higher value.
On to `COC(=O)Cc1c(C)c2ccc(OC3CCCCC3=O)c(C)c2oc1=O` (centres undefined), for which the inhibition was -8.8%. For `CCN(CC)c1ccc(N=Cc2ccc([N+](=O)[O-])o2)cc1` the value was -31.4%; for `COC(=O)c1ccc(C(=O)OC)c(NC2=NS(=O)(=O)c3ccccc32)c1`, -20.3%.

With `CC(=O)N(c1ccc(Cl)cc1)c1cn(C(C)=O)c2ccccc12`, the inhibition was -16.5%. `O=C(CCn1nc(-c2ccccc2)ccc1=O)N1CCN(c2ccccn2)CC1`: the inhibition was -14.7%.

Take `Cc1[nH]n(-c2ccccc2)c(=O)c1C=NCCc1ccccc1`: the inhibition is -43.1%. For `Cc1cc(NC(=O)CSc2nnc(CNC(=O)c3ccc(F)cc3)o2)no1`, the inhibition was -38.1%. `COc1ccc(C(=O)C[n+]2ccc(N)c(C)c2C)cc1`: the inhibition is 59.4% (active).

As to `COc1ccccc1CNC(=O)c1ccoc1C`, the inhibition is 47.6% (active). Regarding `O=C(Nc1nnc(C2CC2)s1)c1ccc(Cl)c(S(=O)(=O)N2CCc3ccccc3C2)c1`, the inhibition is 59%. For `Cc1cc(C2=NNC(=NCCc3ccccc3)SC2)c(C)n1CC1CCCO1` (centres undefined) the value was -23%. Regarding `C/C(=N\NC(N)=O)c1ccccc1`, the inhibition is -34.5%. As to `COc1ccc(NC(=O)c2ccc(C(=O)c3ccccc3)o2)cc1`, the inhibition is -21.8%. Turning to `COc1ccc(CCC(=O)O)cc1OC`, the inhibition was -2.3%.

Take `COc1ccc(C(=O)Nc2cc(C)nn2-c2nc3ccccc3[nH]2)c(OC)c1`: the inhibition was 98.7% (active). For `Cc1ccc(CN(Cc2cc3cc(C)ccc3[nH]c2=O)C(=O)N2CCOCC2)cc1` the value was -1.5%; for `COc1ccc(CCNC(=O)CSc2nc3c(c(=O)n(C)c(=O)n3C)n2C)cc1OC`, -28.4%; for `Cn1c(=O)c2c(nc(N3CCN(c4ccc([N+](=O)[O-])cc4)CC3)n2C)n(C)c1=O`, 0.8%. For `Cc1cccc(Cc2cnc(N3C(=N)SC(c4ccccc4)C3=O)s2)c1` (centres undefined) the value was 95.5% (active); for `COc1ccc(OC)c(NC(=S)NC(=O)c2ccc(Br)o2)c1`, -27.7%; for `O=C(NCC1CCCO1)c1ccc(Oc2ccc([N+](=O)[O-])cc2Cl)cc1` (centres undefined), 13.6%.

For the molecule `CCOC(=O)C1=C(CSc2nc3ccccc3s2)NC(=O)NC1c1cccc([N+](=O)[O-])c1` (centres undefined), the inhibition was 32.6%. The value for `O=C(NC(=S)Nc1ncccn1)c1ccc(Cl)cc1Cl` was -41.6%; that for `CC1=C(C(=O)OCc2ccccc2)C(c2ccc(Cl)cc2)NC(=O)N1C` (centres undefined) was -1.2%. As for `Cc1ccc(NC(=O)c2ccccc2N(C)S(=O)(=O)c2ccccc2)c(C)c1`, the inhibition was -8.8%.

For the molecule `Cc1ccc(C(=O)N/N=C\c2ccc([N+](=O)[O-])o2)cn1`, the inhibition is 13.2%. For `O=C(NCc1ccccc1)c1ccc(Cn2cc(C(F)(F)F)ccc2=O)cc1` the value was -8.1%. The value for `COc1cccc(C(=O)NCCCNC(=O)c2ccco2)c1` was 9.1%; that for `COc1ccc2nc(C)c(C(N)=O)cc2c1` was 5.9%; that for `CN(CCC#N)c1ccc(/C=C(\C#N)c2ccccn2)cc1` was 30.9%. The value for `N/C(=N\OC(=O)c1ccc(Cl)cc1Cl)c1ccccn1` was 51.2% (active); that for `Cc1c(C(=O)NN2CCOCC2)oc2c1ccc1ccccc12` was -35.1%. On to `Cc1c(C(=O)Nc2ccccc2)sc2nc(-c3ccccc3)cn12`, for which the inhibition is -15.4%. As to `COc1ccc(N2C(=O)CC(Sc3nc4c(cc3C#N)CCC4)C2=O)cc1` (centres undefined), the inhibition was -26.6%. Take `O=C(CS(=O)c1ccc(C(F)(F)F)cc1[N+](=O)[O-])Oc1ccc(Cl)cc1` (centres undefined): the inhibition is 15.4%. The value for `CCOc1ccc(OCC)c(S(=O)(=O)n2cc(C)nc2CC)c1` was -17.2%; that for `COc1cc(CN2CCCC(N3CCN(c4ccc(F)cc4)CC3)C2)ccc1F` (centres undefined) was 61.4%. The value for `CCc1cccc2c(C(=O)COC(=O)c3c(C)noc3C)c[nH]c12` was 92.9% (active); that for `COc1ccc(C(=O)C2CCCN(Cc3cc(Cl)ccc3O)C2)c(OC)c1` (centres undefined) was -3.1%; that for `CCOc1cccc(N2C(=O)CC(NCc3ccc(S(N)(=O)=O)cc3)C2=O)c1` (centres undefined) was -9.2%. For `COC(=O)C1CN(C(=O)COc2ccccc2)c2ccccc2O1` (centres undefined) the value was 15.9%; for `CCOC(=O)C1CCN(S(=O)(=O)c2ccc(C)c(C)c2)CC1`, -13.2%.

For `COc1cccc(CNC(=O)Cc2ccc(Br)cc2)c1`, the inhibition was -16.7%. Regarding `O=[N+]([O-])c1cc(C(F)(F)F)ccc1Sc1ccccn1`, the inhibition was -1.5%. The value for `CCOC(=O)C1=C(C)NC(=O)NC1c1c(OC)ccc2ccccc12` (centres undefined) was -31.2%; that for `CCC(CC)c1nnc(NC(=O)c2ccc(N3CCCC3=O)cc2)s1` was -14.4%; that for `COc1ccc2c(C)nc(Nc3nc(C)c(C)c(=O)[nH]3)nc2c1` was 80.7% (active). For `COc1ccccc1NC(=O)c1sc2ncn(Cc3ccc(C)cc3)c(=O)c2c1C` the value was -43.8%. The value for `CCc1ccc(CNc2ccc3c(c2)ncn3CC)cc1` was -16.7%; that for `CCOC(=O)c1ccc(NC(=O)Cn2cnc3cc(C)c(C)cc32)cc1` was 33% (active). In the case of `Cc1nc(-c2ccccc2)sc1C1(C)CC(c2c(Cl)cccc2Cl)=NO1` (centres undefined), the inhibition was 10.1%.

Consider `COCCN1C(=O)C(CC(=O)Nc2ccc(C(C)=O)cc2)SC1=Nc1ccccc1` (centres undefined), for which the inhibition is 4.5%. For `O=C(C(=O)N1CCOCC1)c1cn(CCOc2ccccc2)c2ccccc12` the value was 1%; for `O=C(OCC(=O)c1cccs1)c1ccccc1`, 2.3%; for `CCCCC1S/C(=N/N=C/c2ccc(OC)cc2)N(Cc2ccc(OC)cc2)C1=O` (centres undefined), 75.2% (active). The value for `Cc1ccc(Nc2nc(-c3sc(C)nc3C)cs2)cc1` was -5%; that for `O=C(NC(c1ccccc1)c1ccccc1)c1cccc(S(=O)(=O)NCc2ccccc2)c1` was -4.9%.

Consider `Cc1nccn1CC(=O)N/N=C/c1cc(Br)cs1`, for which the inhibition is -0.6%. For `CCCCCCCn1c(NC(=O)CC)nc2ccccc21` the value was 109% (active). Turning to `CC(C)(C)C(=O)COC(=O)c1cc2ccccc2cc1O`, the inhibition is -26.6%. The value for `O=C(CSc1nc2ccccc2o1)Nc1nc2ccccc2s1` was 25.3%; that for `CN(C)C=NC(=O)c1cc(C(=O)c2ccc(Cl)cc2)c[nH]1` was 38.4%; that for `COC(=O)C1=C(C(=O)OC)[C@@H]2N(C)c3ccccc3[C@@]23C[C@@H](CO)N(C(=O)NCCBr)C3=N1` was -2.6%. Regarding `CCN1C(=O)N(S(=O)(=O)C(F)(F)F)[C@@H](c2ccccc2)C(C(=O)OC)=C1C`, the inhibition was 0.6%. The value for `COc1ccc(/C=C/c2ccc3cccc(O)c3n2)cc1Br` was 6.9%; that for `O=C(O)c1ccc(COc2ccc(CO)cc2Cl)cc1` was -26.3%; that for `COc1ccc(OC)c(NC(=O)NNC(=O)CCCOc2ccc(Cl)cc2C)c1` was -14%. In the case of `Cc1ccc(/C=N/NC(=S)N2CCOCC2)cc1`, the inhibition is 39.7%. On to `O=C(NCc1ccccc1)C1CCN(c2nc(-c3ccccc3)nc3c2CCC3)CC1`, for which the inhibition was 15.8%.

For `Cc1ccc(-n2c(SCc3ccc(C#N)cc3)nnc2-c2ccccn2)cc1`, the inhibition is 2.2%. For `O=C(COn1nnc2ccc(C(F)(F)F)cc21)Nc1nnc(-c2ccccc2)o1` the value was 67.4% (active). Take `COc1ccc(/C=C2\CCC/C(=C\c3ccc(OC)c(OC)c3OC)C2=O)c(OC)c1OC`: the inhibition was -1%. Consider `COc1cccc(/C=N/N2CCN(C3c4ccccc4-c4ccccc43)CC2)c1O`, for which the inhibition was -6.4%. For `C/C(=N/NC(=O)c1ccncc1)c1ccc(NC(=O)c2ccccc2)cc1` the value was -8.8%; for `O=C(NCCCN1CCOCC1)c1cccc(S(=O)(=O)Nc2cc(Cl)ccc2Cl)c1`, -34.3%; for `Oc1ccc2ccccc2c1/C=N/Nc1ccccc1`, -38.9%.

`CN(Cc1ccccc1F)c1nc(-c2cccnc2)nc2ccccc12`: the inhibition was 25.5%. The value for `CCCCn1c(SCC(=O)Nc2cc(C(F)(F)F)ccc2Cl)nnc1C(CC)N(C)C` (centres undefined) was -47.6%; that for `O=C(Nc1ccc(Cl)cc1)c1cc2c(cc1O)[nH]c1ccccc12` was 43.7% (active).

Consider `COc1ccc(OC)c(C(=O)NC(CC(N)=O)c2ccc(NCCOc3ccccc3)c([N+](=O)[O-])c2)c1` (centres undefined), for which the inhibition was -4%. The value for `CCOC(=O)c1c(Nc2ccccc2)sc(/C=C2\C=Nc3ccccc32)c1O` was -68%; that for `COC(=O)C1=C(Cn2cnc3ccccc32)NC(=O)NC1c1cc(C)ccc1C` (centres undefined) was 14.7%; that for `c1ccc(-c2ccc(-c3nc(-c4ccccn4)no3)cc2)cc1` was 99.9% (active). The value for `Cc1[nH]n(-c2ccccc2)c(=S)c1C=NCCCN=Cc1c(C)[nH]n(-c2ccccc2)c1=S` was 88.7% (active). Regarding `COc1ccc(-c2csc(NC(=O)c3cccs3)c2C(=O)O)cc1OC`, the inhibition is -46.6%.

In the case of `c1cc2[nH]snc2c2nc(C3CC3)nc12`, the inhibition is 63.2% (active).

As for `Cc1cc(N/N=C/c2cccc(Cl)c2)nc(-n2nc(C)cc2C)n1`, the inhibition was -0.3%. The value for `O=C(Cc1ccccc1F)OCN1C(=O)c2ccccc2C1=O` was -15.6%; that for `CC(C)[C@H](NC(=O)C1CCN(S(=O)(=O)c2ccccc2)CC1)C(=O)NCc1ccccn1` was -25.4%; that for `Cc1cc(S(=O)(=O)Nc2ccc3cn[nH]c3c2)c(C)cc1Cl` was -20.3%. The value for `O=C(CCl)Nc1cccc(Oc2cnccn2)c1` was 32.3% (active); that for `N#C/C(=C(/O)c1ccc(Br)s1)c1nc2ccccc2[nH]1` was 9.1%. For `COc1ccc(NC(=S)NC(NC(=O)CCl)C(Cl)(Cl)Cl)c([N+](=O)[O-])c1` (centres undefined), the inhibition is 76.4% (active).

As to `COc1cc(SC)ccc1C(=O)Nc1ccc(Cl)cn1`, the inhibition is 16.3%. Take `Cc1ccc(CSc2nccc(-c3c(C)nc4ccccn34)n2)cc1`: the inhibition was 27%. As to `Cc1ccccc1C(=O)Nc1ccnn1C1CCN(C2CCSCC2)CC1`, the inhibition is -16.1%. As to `Cc1cc(C2=NNC(=NC3CC3)SC2)c(C)n1-c1c(C)n(C)n(-c2ccccc2)c1=O`, the inhibition was -12.6%. The value for `CC(NC(=O)Cn1ncc(Cl)c(Cl)c1=O)C12CC3CC(CC(C3)C1)C2` (centres undefined) was 87% (active); that for `O=C1CC(c2ccc(F)cc2)c2cc3c(cc2N1)CCC3` (centres undefined) was 28.6%.
